In ChEMBL document CHEMBL3433997, “St. Jude Leishmania screening dataset” (2016):

The compounds below were run against Glucose transporter (Leishmania mexicana) (UniProt O61059) (assay: ST_JUDE_LEISH: Cytotoxicity at 2uM final concentration against transgenic Leishmania Mexicana promastigotes LmGT2 that are glucose transport deficient and complemented with the L. Mexicana glucose transporter 2. Activity is measured by DNA content using SYBR green in vitro).
Format: functional

In order of falling inhibition:
1. CCN(CC)CCCNc1nccc(N(C)c2ccc(NC(=O)Nc3cc(C(F)(F)F)ccc3F)cc2)n1  11.9%
2. CC(C)(C)NS(=O)(=O)c1cc(C(=O)N2CCC(CCN3CCC(C(=O)c4ccc(F)cc4)CC3)(c3cccc(F)c3)CC2)c(Cl)cc1F  5.52%
3. COc1cc(Cc2cnc(N)nc2N)cc(OCCCCC2SC(=O)NC2=O)c1Br (stereo not given)  5.43%
4. CC(CN)OCn1cnc2c(N)ncnc21 (stereo not given)  4.83%
5. Cc1cccc2nc(-c3ccc(-c4cccc(CNCc5ccc(CN)cc5)c4)s3)[nH]c12  4.55%
6. CC1CC(C)CN(CC(O)CNC(=O)Nc2ccc(Br)cc2)C1 (stereo not given)  3.33%
7. COc1cccc(CCN(Cc2ccccc2-c2ccc(CNC3CC(C)(C)NC(C)(C)C3)cc2)C(=O)NC2CCCCC2)c1  2.67%
8. c1ccc2cc3c(Nc4ccc(N5CCCCC5)cc4)ccnc3cc2c1  2.3%
9. COc1ccccc1NC(=O)Nc1ccc(-c2ccc(-c3nc4cc(C(F)(F)F)ccc4[nH]3)cc2)cc1  2.26%
10. CC[C@H](C)CNC(=O)c1cncc(-c2ccc(CN3CCC(N4CCCC4)CC3)cc2)c1  1.05%
11. N#Cc1cccc(C(=O)Nc2cccc(-c3ccc(CN4CCC(O)CC4)cc3)c2)c1  0.83%
12. COc1ccc(CC(=O)NC(CCCN2CCC(c3ccccc3)CC2)c2ccc(Cl)c(Cl)c2)cc1OC (stereo not given)  0.22%
13. Cc1nnc2c(NC(=O)NC3CCCC3)cc3cc(-c4ccc(CN5CCCCC5)cc4)ccc3n12  0.13%
14. Cc1ccc2[nH]ncc2c1N(CC1CCCCC1)c1ccnc(Nc2ccc(OCC(O)CN3CC=CCC3)cc2)n1 (stereo not given)  -0.59%
15. COc1cc(Cc2cnc(N)nc2N)cc(OCCNC(=O)OCc2ccccc2)c1OC  -1.22%
